CRFBP-R2 block – antagonists of CRF-binding protein/CRF-R2 receptor complex | inhibition, % at 11.8 µM | hit rate 0.59% among 350,000 | HEK293 CRF-R2/CRF-BP, CRF-induced calcium fluorescence | AID 588475;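 active = inhibition of the ligand-induced calcium signal above about 50% at the single tested concentration, limit read from the data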
FAS-TE inh – blocks the thioesterase domain of human fatty acid synthase; P49327; recombinant FAS-TE, OMFH fluorogenic substrate, fluorescence endpoint; inhibition, % at 15 µM; hit rate 0.67% among 360,000; AID 602261;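 active = compounds whose normalised, plate-corrected inhibition of enzyme fluorescence in the single-dose primary screen is 50% or more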
NRP1-CendR mod – alters CendR peptide binding to human NRP-1 | inhibition, % at 25 µM | hit rate 0.85% among 360,000 | FAM-RPARPAR peptide binding to NRP-1, fluorescence polarization;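 active = inhibition or corrected inhibition above about 18%, plus a signal ratio from 0.5 to 1.5, limit read from the data, passing the limit was not always enough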
Myeloid diff 2 – promotes myeloid progenitor differentiation | ER-HoxA9 myeloid progenitors, lysozyme-GFP differentiation, flow cytometry | calls only at 10 µM | hit rate 1% among 360,000 | AID 624256;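 active = normalized GFP-positive differentiation at or above the plate's own cutoff, the solvent-only control mean plus 3 SD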;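 also: cells exposed to compound for four days before flow analysis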
NadD block – inhibitors of Staphylococcus aureus NadD; purified NadD enzyme, colorimetric absorbance read-out; hit rate 0.78% among 360,000; inhibition, % at 20 µM; in the data active = inhibition above about 26%
A number is an active result; 0 = inactive; - = not tested or not shown; + = active, no number. This is a sample that favours compounds with a hit; in the whole collection about 3.6% have one here.

SMILES | CRFBP-R2 block | FAS-TE inh | NRP1-CendR mod | Myeloid diff 2 | NadD block
COC(=O)c1ccc(CNC(=O)CCc2c[nH]c3ccccc23)cc1 | 0 | 0 | 0 | 0 | 0
Cc1ccccc1N1C(=O)c2ccccc2NC1c1ccncc1 (stereo not drawn) | 0 | 0 | 28 | 0 | 0
CC[C@H]1c2[nH]c3ccccc3c2C[C@@H]2C(=O)N(c3ccc(F)cc3)C(=O)N21 | 0 | 0 | 0 | + | 0
CC(C)(C)C(=O)/C=c1\s/c(=C\c2ccc(-c3ccc([N+](=O)[O-])cc3)o2)c(=O)n1CC(=O)NC(N)=O | 0 | 0 | 0 | + | 0
COc1cccc(C(=O)N2N=C(c3ccccc3)CC2(O)C(F)(F)F)c1 (stereo not drawn) | 0 | 0 | 27 | 0 | 0
Cn1cnnc1SCC(=O)Nc1nc(-c2ccccc2)cs1 | 0 | 0 | 19.8 | 0 | 0
COc1ccc(-c2cccc(NS(=O)(=O)c3cccc([N+](=O)[O-])c3)c2)nn1 | 58.0 | 0 | 0 | 0 | 0
CC1CC(NC(=O)c2cnc3n(c2=O)CCS3)CC(C)(C)C1 (stereo not drawn) | 0 | 0 | 0 | 0 | 0
C[C@]12c3[nH]c4cc(-c5ccco5)ccc4c3CCN1C(=O)[C@@H](CC(=O)NCCN1CCOCC1)C[C@@H]2C(=O)N1CCOCC1 | 0 | 0 | 0 | + | 0
CC(CNC(=O)CC[C@H]1O[C@@H](n2ccc(=O)[nH]c2=O)[C@H](O)[C@@H]1O)c1ccccc1 (stereo partly drawn) | - | 0 | 0 | 0 | 0
CCC1CCCCN1S(=O)(=O)c1ccc(C(=O)Nc2nnc(-c3ccccc3Cl)o2)cc1 (stereo not drawn) | 0 | 0 | 0 | 0 | 42
C[C@@]12C(=O)Nc3ccc(Cl)cc3C(=O)N1[C@H]1c3ccccc3OC[C@@H]1[C@@H]2c1ccccc1 | 0 | 82.8 | 0 | 0 | 0
Cc1ccc(C(=O)/C=C/NCc2ccc(F)cc2)cc1 | 0 | 0 | 36 | 0 | 0
CCCCC[C@H](O)/C=C/C1C(=O)C=C[C@H]1C/C=C\CCCC(=O)OC (stereo partly drawn) | 0 | 0 | 0 | 0 | 0
COc1ccc(Cc2nc3ccc(C(=O)N4CCCCC4CO)cc3o2)cc1OC (stereo not drawn) | 0 | 0 | 0 | 0 | 0
c1ccc2c(c1)nc(NCC1CCCO1)c1nnnn12 (stereo not drawn) | 0 | 0 | 0 | 0 | 0
CC(Sc1ccc(S(=O)(=O)N2CCCCCC2)cn1)C(N)=O (stereo not drawn) | 0 | 0 | 0 | 0 | 0
Cc1cccc(C)c1NC(=S)Nc1ccc(F)cc1 | 60.0 | 0 | 0 | 0 | 0
Cc1c2ccccc2cc[n+]1CCCS(=O)(=O)[O-] | 0 | 0 | 0 | 0 | 0
CCCCn1c(N)c(N(CCOC)C(=O)c2c(-c3ccccc3)noc2C)c(=O)[nH]c1=O | 0 | 0 | 0 | 0 | 0
CCN(CC)S(=O)(=O)c1cccc2nsnc12 | 0 | 0 | 27 | 0 | 0
CSc1ccccc1N=CC1=C(O)CC(C)(C)CC1=O | 0 | 0 | 0 | 0 | 0
Cc1c(NC(=O)c2cccs2)cccc1NC(=O)c1cccs1 | 0 | 0 | 0 | 0 | 0
CC1(C)OC(=O)C2=C(C[C@@H](C3CC3)O[C@@H]2C2CC2)O1 | - | 0 | 0 | 0 | 0
Cc1cc(N2CCN(C)CC2)nc2ccc(NC(=O)CCC(=O)NCCCOC(C)C)cc12 | 51.1 | 0 | 0 | 0 | 0
SMILES | CRFBP-R2 block | FAS-TE inh | NRP1-CendR mod | Myeloid diff 2 | NadD block
NC(N)=NCCC[C@H](NC(=O)OCc1ccccc1)C(=O)O | 0 | 0 | 27.1 | 0 | 0
O=C(O)CCCN1C(=O)/C(=C\c2ccco2)SC1=S | 0 | 0 | 0 | 0 | 0
Cn1nc(-c2ccc(Cl)cc2)c2cc(C(=O)NCCCN3CCCC3)sc21 | 0 | 0 | 0 | + | 0
CCCS(=O)(=O)N1CCC(Cc2ccc(OC)cc2)(C(=O)OCC)CC1 | 0 | 0 | 39.3 | 0 | 0
CCOC(=O)C1CCN(C(=O)C2CCN(C(=O)c3ccc([N+](=O)[O-])cc3)CC2)CC1 | 0 | 0 | 24 | 0 | 0
Cc1ccccc1CN1[C@@H](Cc2ccccc2)COCCS1(=O)=O | 0 | 0 | 26 | 0 | 0
CCO[C@@H]1OC(C(=O)Nc2ccccc2)=C[C@H](C2CC2)[C@H]1CCCO | 0 | 0 | 0 | 0 | 0
CCCCNC(=O)CCC(=O)Nc1ccc2nc(N3CCCCC3)cc(C)c2c1 | 0 | 0 | 0 | + | 0
CC(=O)c1ccc(OCC(O)CN(C)CCOc2ccc(Br)cc2)cc1 (stereo not drawn) | 0 | 0 | 0 | + | 0
CCOC(=O)c1cccc(N2C(=O)C3C4C=CC(CC4)C3C2=O)c1 (stereo not drawn) | 0 | 0 | 0 | 0 | 0
O=C(Nc1ccccc1C(=O)N1CCOCC1)c1ccncc1 | 102 | 0 | 0 | 0 | 0
COc1ccc(C2=NOC(Cn3nc(C(=O)NCc4cccs4)cc3-c3ccccc3)C2)cc1 (stereo not drawn) | 0 | 0 | 0 | 0 | 0
CCCCOC(=O)c1ccc(NS(=O)(=O)c2cc(-c3nnnn3CC)ccc2OC)cc1 | 0 | 0 | 23 | 0 | 0
CC(C)Oc1ccc(Br)cc1/C=N\NC(N)=S | 0 | 0 | 0 | + | 0
Cc1csc(NC(=O)c2cc(-c3ccccc3)nc3ccccc23)n1 | 0 | 0 | 35.0 | 0 | 0
CN(c1ccccc1)S(=O)(=O)c1cccc(C(=O)Nc2ccc(N3CCOCC3)cc2)c1 | 0 | 0 | 0 | 0 | 0
Fc1ccccc1N1CCN(C(c2ccnc3ccccc23)c2nnnn2-c2ccc3c(c2)OCCO3)CC1 (stereo not drawn) | - | 0 | 0 | 0 | 0
CN1C(=O)C(C)(C)c2cc(S(=O)(=O)NCc3ccc(C(=O)NCc4ccco4)cc3)ccc21 | 0 | 0 | 0 | 0 | 0
O=C(O)CNS(=O)(=O)c1cccc(Cl)c1 | 0 | 0 | 0 | 0 | 0
CN(C)c1ccc(/C=C2/NC(=O)NC2=O)cc1 | 0 | 0 | 0 | 0 | 0
O=C(CSc1nc2ccc(NC(=O)CSc3nnnn3Cc3ccccc3)cc2s1)Nc1ccccc1 | 0 | 0 | 0 | 0 | 0
O=C(COc1ccc([N+](=O)[O-])cc1)N(C1CCCCC1)C1CCS(=O)(=O)C1 (stereo not drawn) | 0 | 0 | 0 | 0 | 0
N#Cc1sc2nc(-c3cccs3)cc(-c3ccc(F)cc3)c2c1N | 0 | 0 | 0 | + | 0
Cc1ccc2nc(N3C(=O)C(O)=C(C(=O)c4ccc(C)o4)C3c3ccc(O)cc3)sc2c1 (stereo not drawn) | 0 | 0 | 0 | + | 0
C=Cc1ccc(Cn2c(=O)n(CCCOC)c(=O)c3sccc32)cc1 | 0 | 0 | 0 | 0 | 0
CCn1c(=O)cc(SCC(=O)N2CCCCC2)c2ccccc21 | 0 | 0 | 22.0 | 0 | 0
O=C(Nc1ccccc1)[C@@H]1CC=C[C@@H]2CCN(Cc3ccc(Cl)c(Cl)c3)C(=O)[C@@H]21 | 0 | 0 | 0 | 0 | 0
C[C@H]1CC[C@@]2(O[C@@H](CCO)C[C@H](O)[C@H]2O)O1 | 0 | 0 | 0 | 0 | 0
Cc1nc(N)nc(Nc2ccc(C#N)cc2)c1Br | 0 | 0 | 17 | 0 | 0

Screening results as filed in PubChem.
